Consider 34 molecules from PubChem BioAssay.

A number with no mark means an inactive call. Active and inactive are the calls of the source.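 Rule for the calls, unless noted: active = mean inhibition above 46.5%, the solvent-only control mean plus 3 SD; inactive = the rest.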

Assay [1] deals with transactivating tegument protein VP16 (Human herpesvirus 1). The experiment in a line: VP16 transactivation reporter inhibitors, counter-screen for SRC2 inhibitor project, cell-based, luminescence, single concentration (AID 652007; in the data active = inhibition above about 36%). Conditions: cell-based VP16 transactivation luciferase reporter, at 8.9 µM, hits give high values.
Assay [2] has as its target Nuclear receptor coactivator 2 (Homo sapiens) (UniProt Q15596). Description: SRC2 coactivator transcriptional activity inhibitors, confirmation, cell-based, luminescence, HEK293, triplicate (AID 652008).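 Note: 0% = DMSO-treated cells and 100% = Gossypol at 36 µM.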 Conditions: HEK293 GAL4-SRC2 luciferase reporter, at 8.9 µM, hits give high values.

Sequence of Nuclear receptor coactivator 2 (Homo sapiens) (Q15596 whole entry, looked up, the tested form may be a part): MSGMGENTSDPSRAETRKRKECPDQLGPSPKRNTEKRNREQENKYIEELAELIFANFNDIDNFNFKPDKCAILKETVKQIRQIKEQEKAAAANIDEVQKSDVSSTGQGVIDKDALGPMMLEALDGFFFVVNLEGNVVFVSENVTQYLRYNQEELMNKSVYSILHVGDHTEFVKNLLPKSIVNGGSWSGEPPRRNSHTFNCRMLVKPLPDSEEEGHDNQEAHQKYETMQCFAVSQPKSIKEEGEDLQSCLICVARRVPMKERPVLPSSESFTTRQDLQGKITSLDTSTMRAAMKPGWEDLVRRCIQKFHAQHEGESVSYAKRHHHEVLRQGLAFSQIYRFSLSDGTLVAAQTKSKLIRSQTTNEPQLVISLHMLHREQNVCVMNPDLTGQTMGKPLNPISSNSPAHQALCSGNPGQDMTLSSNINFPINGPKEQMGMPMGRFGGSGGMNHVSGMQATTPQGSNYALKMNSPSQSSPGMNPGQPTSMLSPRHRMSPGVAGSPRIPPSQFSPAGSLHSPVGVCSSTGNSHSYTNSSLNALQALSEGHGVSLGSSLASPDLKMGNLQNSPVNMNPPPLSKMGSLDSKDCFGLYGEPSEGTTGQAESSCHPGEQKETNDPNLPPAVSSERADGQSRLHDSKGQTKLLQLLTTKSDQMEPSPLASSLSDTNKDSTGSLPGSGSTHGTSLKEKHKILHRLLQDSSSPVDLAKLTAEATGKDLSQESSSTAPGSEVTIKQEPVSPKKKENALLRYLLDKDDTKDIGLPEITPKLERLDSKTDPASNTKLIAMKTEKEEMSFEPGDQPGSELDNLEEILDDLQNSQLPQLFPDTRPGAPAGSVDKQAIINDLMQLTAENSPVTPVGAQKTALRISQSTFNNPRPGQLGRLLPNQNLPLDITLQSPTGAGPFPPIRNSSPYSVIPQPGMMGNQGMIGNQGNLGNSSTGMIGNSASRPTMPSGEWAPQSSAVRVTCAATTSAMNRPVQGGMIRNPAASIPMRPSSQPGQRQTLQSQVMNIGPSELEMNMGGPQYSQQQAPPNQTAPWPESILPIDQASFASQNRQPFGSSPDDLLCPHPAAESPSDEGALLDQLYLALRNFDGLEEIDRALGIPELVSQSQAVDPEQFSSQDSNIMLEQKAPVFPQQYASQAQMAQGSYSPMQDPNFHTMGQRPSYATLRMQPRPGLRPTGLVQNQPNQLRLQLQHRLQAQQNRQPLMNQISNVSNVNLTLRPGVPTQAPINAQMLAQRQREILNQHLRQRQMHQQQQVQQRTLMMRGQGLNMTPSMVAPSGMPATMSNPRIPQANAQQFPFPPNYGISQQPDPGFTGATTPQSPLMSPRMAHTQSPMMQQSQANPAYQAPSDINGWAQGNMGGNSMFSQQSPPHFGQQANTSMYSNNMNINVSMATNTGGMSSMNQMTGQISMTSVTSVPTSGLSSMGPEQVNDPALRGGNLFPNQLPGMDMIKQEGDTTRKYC

As to `O=S(=O)(c1ccc(NC(=S)NCc2ccco2)cc1)N1CCCCC1`, the inhibition in assay [1] was -14.6%; in assay [2] it was 4.68%.
As for `N#Cc1ccccc1COc1ccc(/C=C/C(=O)O)cc1`, the inhibition in assay [1] was 57.9% (active); in assay [2] it was 76.8% (active).
Turning to `Cc1ccc(C(=O)O/N=C(\N)c2ccccn2)cc1`, the inhibition in assay [1] is -66.4%; in assay [2] it was -57%.
For `CC(=O)Nc1cc(-c2ccc(C(=O)NC3CC3)cc2)cn2c(-c3cccc(C(F)(F)F)c3)cnc12`, the inhibition in assay [1] was -9.85%; in assay [2] it was -1.25%.
Turning to `CCOc1ccc(C(=O)C(CN2CCOCC2)c2ccccc2)cc1` (stereo not drawn), the inhibition in assay [1] was 14.2%; in assay [2] it was 42.6%.
Regarding `CCNC(=O)NC(=O)COC(=O)CCCSc1nc2ccccc2s1`, the inhibition in assay [1] was 5%; in assay [2] it was 24.9%.
For `Cc1cc(Cl)ccc1OCCCC(=O)NO`, the inhibition was 6.12% in assay [1] and 32.7% in assay [2].
Take `O=C(Nc1ccc2oc(=O)c(C(=O)O)cc2c1)Oc1ccccc1`: the inhibition in assay [1] was -3.08%; in assay [2], 9.66%.
For `COc1cc(/C=C2\CC/C(=C\c3cc(OC)c(O)c(OC)c3)C2=O)cc(OC)c1O`, in that order: -70.7% and -13%.
Consider `Cc1nc([N+](=O)[O-])c(Br)n1Cc1ccccc1`, for which the inhibition in assay [1] is 3.69%; in assay [2], 11.9%.
For `COc1cc(NC(=O)C2CC(c3c(F)cccc3Cl)=NO2)cc(OC)c1OC` (stereo not drawn), in that order: -4.58% and 4.43%.
With `Cc1ccc(NC(=O)Cn2cccc2C2=NC(c3ccccc3)CO2)cc1C` (stereo not drawn), the inhibition in assay [1] is -8.04%; in assay [2], -4.44%.
Consider `COc1cccc(C(=O)c2sc(NC(C)C)nc2N)c1`, for which the inhibition is 6.6% in assay [1] and 57.2% (active) in assay [2].
For `Oc1cccc2c(NC(=S)Nc3ccc(SC(F)F)cc3)cccc12`, in that order: -23.5% and 53.1% (active).
As to `COc1cccc(NC(=O)N2CCc3nc(Nc4ccc(C(C)C)cc4)ncc3C2)c1`, the inhibition in assay [1] was -73.3%; in assay [2], 7.35%.
On to `Cc1cc(C(=O)COC(=O)c2ccc(O)cc2O)c(C)n1-c1ccc(OC(F)F)cc1`, for which the inhibition was 12.6% in assay [1] and 35.1% in assay [2].
For `CC(C)N=C(NS(=O)(=O)c1ccccc1)C(Cl)(Cl)Cl`, in that order: 7.46% and 28.2%.
Take `Cc1ccc(-c2c(C(=O)N/N=C/C3CCCCC3)nnn2-c2nonc2N)cc1`: the inhibition in assay [1] was -21.5%; in assay [2] it was -23%.
Consider `O=C(CCc1nnc(C2CCCCC2)o1)N1CCC(Oc2cccnc2)CC1`, for which the inhibition is 1.02% in assay [1] and 4.42% in assay [2].
With `CCn1c(SCC(=O)c2ccc(-c3ccccc3)cc2)nnc1-c1ccc(C(C)(C)C)cc1`, the inhibition in assay [1] is 22.6%; in assay [2] it was 31.3%.
For the molecule `Cc1ccc2nc(-c3cc(N)cc(N)c3)oc2c1`, the inhibition was -8.66% in assay [1] and 38.3% in assay [2].
With `CCCC(O)(CCC)C(=O)NN(C(=O)CCl)c1ccccc1`, the inhibition in assay [1] is 8.55%; in assay [2], 30.1%.
Regarding `Cc1ccc(NC(=O)C2CCN(S(=O)(=O)c3c(C)noc3/C=C/c3ccco3)CC2)nc1`, the inhibition was 11.6% in assay [1] and 22.4% in assay [2].
As to `O=[N+]([O-])c1cc(Br)c(Nc2ccccc2)c([N+](=O)[O-])c1`, the inhibition in assay [1] was -21.9%; in assay [2], -12.5%.
`COc1ccc(CCNc2ncnc3cc(OC)c(OC)cc23)cc1OC`: the inhibition was 0.49% in assay [1] and 16.4% in assay [2].
In the case of `O=C(CCCN1C(=O)/C(=C/c2cccs2)SC1=S)Nc1ccccn1`, the inhibition in assay [1] is 12.4%; in assay [2], 10.9%.
As for `CN(C)S(=O)(=O)c1cccc(NC(=O)CSc2ncnc3ccccc23)c1`, the inhibition in assay [1] was 7.54%; in assay [2], 29.7%.
Regarding `c1ccc(CCNc2ncnc3scc(C4COc5ccccc5O4)c23)cc1` (stereo not drawn), the inhibition in assay [1] was -8.4%; in assay [2], -10.3%.
Consider `COc1ccc(C#Cc2ccc3c(c2)[C@H]2[C@H](CCN2S(=O)(=O)c2ccccc2F)[C@H](CO)N3C)cc1`, for which the inhibition in assay [1] is -5.48%; in assay [2] it was 8.22%.
With `COC(=O)c1ccc(CSc2nc3sc(C)c(C)c3c(=O)[nH]2)cc1`, the inhibition in assay [1] is -20.1%; in assay [2], -17.4%.
With `COc1ccccc1C(=O)NCc1ccc(-c2nc3ccccc3s2)cc1`, the inhibition in assay [1] is -14%; in assay [2], 22.1%.
As to `COc1ccc(C(=O)C(CN2CCCC2)c2ccccc2)cc1` (stereo not drawn), the figures for the inhibition in assay [1] and in assay [2] were 0.75% and 40.2%, respectively.
On to `O=c1[nH]sc2ccccc12`, for which the inhibition was 7.96% in assay [1] and 8.22% in assay [2].
With `O=C(O)Cc1nn(Cc2ccc(Cl)cc2)c(=O)c2ccccc12`, the inhibition in assay [1] was -13.4%; in assay [2] it was -30.9%.
